Test results published in ChEMBL document CHEMBL3988442, “University of Dundee, Small-Polar-MMV Screening Library” (2021).
For part of these data: Measured potencies and affinities stand elsewhere.

Legend:
Set-up in all cases: scale not given: direction of the effect not stated beside the values
[1] = target: Protein translocase subunit SecA (Escherichia coli (strain K12)) (UniProt P10408); experiment: Assay to Identify E. coli SecA ATPase Inhibitors; assay type: functional; settings: 30 µM
[2] = target: T1, Ubiquitin-activating enzyme e1, putative (Leishmania donovani (strain BPK282A1)) (UniProt E9BSI1); experiment: Leishmania donovani Ubiquitin Activating Enzyme (LdE1); assay type: functional; settings: 30 µM
T1 sequence (whole entry): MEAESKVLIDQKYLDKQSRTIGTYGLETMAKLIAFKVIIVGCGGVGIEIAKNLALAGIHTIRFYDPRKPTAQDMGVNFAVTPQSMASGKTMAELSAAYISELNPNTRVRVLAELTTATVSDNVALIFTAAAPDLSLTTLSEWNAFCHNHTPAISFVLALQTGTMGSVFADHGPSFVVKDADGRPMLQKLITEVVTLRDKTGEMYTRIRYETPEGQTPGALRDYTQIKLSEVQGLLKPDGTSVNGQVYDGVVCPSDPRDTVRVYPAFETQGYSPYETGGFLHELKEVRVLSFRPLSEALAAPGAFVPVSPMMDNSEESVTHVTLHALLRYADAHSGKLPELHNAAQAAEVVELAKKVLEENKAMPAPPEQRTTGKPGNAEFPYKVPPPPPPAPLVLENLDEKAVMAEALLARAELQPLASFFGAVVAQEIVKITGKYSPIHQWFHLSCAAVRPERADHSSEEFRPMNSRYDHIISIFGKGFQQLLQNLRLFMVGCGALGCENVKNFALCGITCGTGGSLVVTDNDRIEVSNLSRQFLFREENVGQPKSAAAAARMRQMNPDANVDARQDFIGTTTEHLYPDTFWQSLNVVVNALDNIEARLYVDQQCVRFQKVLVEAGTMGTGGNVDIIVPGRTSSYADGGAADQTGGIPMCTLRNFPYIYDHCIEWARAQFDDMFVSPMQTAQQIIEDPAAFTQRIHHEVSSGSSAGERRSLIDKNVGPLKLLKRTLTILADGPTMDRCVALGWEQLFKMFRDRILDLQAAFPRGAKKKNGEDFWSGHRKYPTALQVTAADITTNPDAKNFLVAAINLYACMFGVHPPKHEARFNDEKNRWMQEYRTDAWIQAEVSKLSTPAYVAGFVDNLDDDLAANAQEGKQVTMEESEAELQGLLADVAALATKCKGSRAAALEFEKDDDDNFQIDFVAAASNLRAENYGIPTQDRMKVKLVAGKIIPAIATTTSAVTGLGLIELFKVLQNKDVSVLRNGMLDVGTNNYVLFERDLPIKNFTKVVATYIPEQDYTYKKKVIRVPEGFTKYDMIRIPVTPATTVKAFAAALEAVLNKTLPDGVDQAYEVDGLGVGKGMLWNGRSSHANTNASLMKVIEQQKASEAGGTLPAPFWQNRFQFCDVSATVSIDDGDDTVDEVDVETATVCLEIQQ

[3] = target: Sialic acid-binding Ig-like lectin 9 (Homo sapiens) (UniProt Q9Y336); experiment: Hs-Siglec9 ALPHAscreen SOP 20170721; settings: 10 µM
Trypanosoma cruzi = experiment: Trypanosoma cruzi phosphomannomutase and mannose-1-phosphate guanylyltransferase assay; assay type: functional; settings: 10 µM
[4] = target: T2, Arginase-2, mitochondrial (Homo sapiens) (UniProt P78540); experiment: in vitro enzyme assay to detect the production of urea directly proportional to the activity of Arginase II; assay type: functional; settings: 33.3 µM; also: in the data most compounds retested in dose-response had high values
T2 sequence (whole entry): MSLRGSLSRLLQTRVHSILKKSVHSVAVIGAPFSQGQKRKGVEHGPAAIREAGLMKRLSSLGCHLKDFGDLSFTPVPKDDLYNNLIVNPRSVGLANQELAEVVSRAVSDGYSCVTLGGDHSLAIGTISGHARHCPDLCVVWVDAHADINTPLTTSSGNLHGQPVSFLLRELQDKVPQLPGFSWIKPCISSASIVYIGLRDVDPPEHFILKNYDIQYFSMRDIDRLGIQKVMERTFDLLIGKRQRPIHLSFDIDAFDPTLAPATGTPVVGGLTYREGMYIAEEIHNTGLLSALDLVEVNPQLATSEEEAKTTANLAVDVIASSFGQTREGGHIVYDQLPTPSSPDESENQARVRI

[5] = target: T3, Proteasome subunit beta (Trypanosoma cruzi) (UniProt O96673); experiment: Trypanosoma cruzi proteasome chymotrypsin-like activity (TcProtChymo) assay.; also: in the data most compounds retested in dose-response had high values; assay type: functional; settings: 9.37 µM
T3 sequence (whole entry): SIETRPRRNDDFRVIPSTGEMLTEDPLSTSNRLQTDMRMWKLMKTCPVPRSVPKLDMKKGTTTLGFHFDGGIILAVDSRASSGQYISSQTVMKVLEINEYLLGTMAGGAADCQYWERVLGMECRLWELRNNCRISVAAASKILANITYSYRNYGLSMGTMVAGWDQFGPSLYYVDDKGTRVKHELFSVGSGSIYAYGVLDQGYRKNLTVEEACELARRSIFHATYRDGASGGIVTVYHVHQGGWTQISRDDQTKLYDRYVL

Homo sapiens = species: Homo sapiens; experiment: To identify inhibition of the IFN signalling (Jak-Stat) pathway via expression of an eGFP reporter gene under the control of an IFN-stimulated response element (ISRE) containing MxA promoter.; assay type: functional; settings: 30 µM
[6] = target: T4, Tyrosyl-tRNA synthetase, putative (Trypanosoma cruzi (strain CL Brener)) (UniProt Q4DSP6); experiment: Trypanosoma cruzi tyrosyl tRNA synthetase (TcYRS) _High Tyrosine SOP; assay type: functional; settings: 30 µM; also: in the data most compounds retested in dose-response had high values
T4 sequence (whole entry): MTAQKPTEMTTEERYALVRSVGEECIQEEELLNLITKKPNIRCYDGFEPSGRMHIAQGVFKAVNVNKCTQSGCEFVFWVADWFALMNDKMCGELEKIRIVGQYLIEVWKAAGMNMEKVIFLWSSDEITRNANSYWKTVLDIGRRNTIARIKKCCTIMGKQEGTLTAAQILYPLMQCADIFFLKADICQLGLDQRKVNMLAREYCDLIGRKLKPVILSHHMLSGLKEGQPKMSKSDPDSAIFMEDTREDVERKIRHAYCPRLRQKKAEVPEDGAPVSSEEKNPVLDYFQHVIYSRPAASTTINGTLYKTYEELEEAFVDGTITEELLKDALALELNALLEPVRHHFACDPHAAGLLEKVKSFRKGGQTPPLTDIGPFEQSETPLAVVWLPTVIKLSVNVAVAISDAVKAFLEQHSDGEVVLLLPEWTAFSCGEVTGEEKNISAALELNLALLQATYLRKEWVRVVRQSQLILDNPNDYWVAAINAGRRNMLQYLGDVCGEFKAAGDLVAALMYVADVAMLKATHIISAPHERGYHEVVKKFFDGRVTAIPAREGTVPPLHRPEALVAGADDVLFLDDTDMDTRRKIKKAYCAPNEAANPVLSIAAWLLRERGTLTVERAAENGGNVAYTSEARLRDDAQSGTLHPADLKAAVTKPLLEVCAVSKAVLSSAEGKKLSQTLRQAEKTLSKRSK

[7] = target: T4, Tyrosyl-tRNA synthetase, putative (Trypanosoma cruzi (strain CL Brener)); experiment: Trypanosoma cruzi tyrosyl tRNA synthetase (TcYRS) SOP; assay type: functional; settings: 30 µM
[8] = target: Chromo domain-containing protein 1 (Saccharomyces cerevisiae (strain ATCC 204508 / S288c) (Baker's yeast)) (UniProt P32657); experiment: ScCHD-1 Enzyme Inhibition Assay; assay type: functional; settings: 30 µM; also: in the data most compounds retested in dose-response had high values
[9] = target: AMP-activated protein kinase, AMPK (Homo sapiens) (UniProt P54646+O43741+P54619+Q9UGJ0+Q9Y478+Q13131+Q9UGI9); experiment: AMP-dependent Kinase enzyme assay. An in vitro enzyme assay that detects ADP turnover that is directly proportional to AMPK activity. This uses naive AMPK that is activated during the assay with MK-8722; assay type: functional; settings: 30 µM

Chain of Protein translocase subunit SecA (Escherichia coli (strain K12)) (P10408 whole entry): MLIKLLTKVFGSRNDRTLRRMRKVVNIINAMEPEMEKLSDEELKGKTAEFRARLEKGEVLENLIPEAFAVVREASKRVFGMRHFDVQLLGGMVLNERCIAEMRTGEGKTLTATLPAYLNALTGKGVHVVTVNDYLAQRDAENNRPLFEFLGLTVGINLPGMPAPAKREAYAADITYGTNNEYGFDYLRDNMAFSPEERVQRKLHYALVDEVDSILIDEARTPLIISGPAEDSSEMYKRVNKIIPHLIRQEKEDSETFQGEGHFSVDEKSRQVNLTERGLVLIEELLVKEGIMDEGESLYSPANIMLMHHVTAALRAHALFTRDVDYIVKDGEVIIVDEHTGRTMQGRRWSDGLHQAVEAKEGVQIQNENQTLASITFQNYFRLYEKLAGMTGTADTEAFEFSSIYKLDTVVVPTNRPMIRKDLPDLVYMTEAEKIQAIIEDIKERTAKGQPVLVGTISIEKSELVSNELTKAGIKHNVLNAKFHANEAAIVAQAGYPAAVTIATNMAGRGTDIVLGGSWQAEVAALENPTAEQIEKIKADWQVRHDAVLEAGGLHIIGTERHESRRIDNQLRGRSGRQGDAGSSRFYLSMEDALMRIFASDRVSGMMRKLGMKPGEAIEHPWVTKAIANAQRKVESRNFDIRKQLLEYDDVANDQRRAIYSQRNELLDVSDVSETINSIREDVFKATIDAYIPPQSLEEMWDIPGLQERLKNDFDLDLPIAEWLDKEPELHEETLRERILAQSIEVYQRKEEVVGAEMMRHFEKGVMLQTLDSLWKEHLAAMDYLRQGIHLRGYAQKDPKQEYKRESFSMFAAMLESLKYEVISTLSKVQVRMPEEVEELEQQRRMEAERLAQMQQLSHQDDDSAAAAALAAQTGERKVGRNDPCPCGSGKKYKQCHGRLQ
Chain of Sialic acid-binding Ig-like lectin 9 (Homo sapiens) (Q9Y336 whole entry): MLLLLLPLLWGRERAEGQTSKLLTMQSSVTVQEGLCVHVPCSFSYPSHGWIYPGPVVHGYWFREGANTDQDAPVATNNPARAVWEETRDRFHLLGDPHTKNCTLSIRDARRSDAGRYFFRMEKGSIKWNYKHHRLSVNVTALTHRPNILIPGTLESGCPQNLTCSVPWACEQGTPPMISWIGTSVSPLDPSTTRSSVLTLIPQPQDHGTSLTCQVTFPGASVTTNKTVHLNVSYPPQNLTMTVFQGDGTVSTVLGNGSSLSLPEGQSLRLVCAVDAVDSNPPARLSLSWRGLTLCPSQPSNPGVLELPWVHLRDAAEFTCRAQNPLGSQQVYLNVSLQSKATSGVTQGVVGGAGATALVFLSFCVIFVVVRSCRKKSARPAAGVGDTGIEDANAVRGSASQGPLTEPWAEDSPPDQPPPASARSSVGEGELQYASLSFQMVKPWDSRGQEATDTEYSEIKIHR
Chain of Chromo domain-containing protein 1 (Saccharomyces cerevisiae (strain ATCC 204508 / S288c) (Baker's yeast)) (P32657 whole entry, the tested form may be a part): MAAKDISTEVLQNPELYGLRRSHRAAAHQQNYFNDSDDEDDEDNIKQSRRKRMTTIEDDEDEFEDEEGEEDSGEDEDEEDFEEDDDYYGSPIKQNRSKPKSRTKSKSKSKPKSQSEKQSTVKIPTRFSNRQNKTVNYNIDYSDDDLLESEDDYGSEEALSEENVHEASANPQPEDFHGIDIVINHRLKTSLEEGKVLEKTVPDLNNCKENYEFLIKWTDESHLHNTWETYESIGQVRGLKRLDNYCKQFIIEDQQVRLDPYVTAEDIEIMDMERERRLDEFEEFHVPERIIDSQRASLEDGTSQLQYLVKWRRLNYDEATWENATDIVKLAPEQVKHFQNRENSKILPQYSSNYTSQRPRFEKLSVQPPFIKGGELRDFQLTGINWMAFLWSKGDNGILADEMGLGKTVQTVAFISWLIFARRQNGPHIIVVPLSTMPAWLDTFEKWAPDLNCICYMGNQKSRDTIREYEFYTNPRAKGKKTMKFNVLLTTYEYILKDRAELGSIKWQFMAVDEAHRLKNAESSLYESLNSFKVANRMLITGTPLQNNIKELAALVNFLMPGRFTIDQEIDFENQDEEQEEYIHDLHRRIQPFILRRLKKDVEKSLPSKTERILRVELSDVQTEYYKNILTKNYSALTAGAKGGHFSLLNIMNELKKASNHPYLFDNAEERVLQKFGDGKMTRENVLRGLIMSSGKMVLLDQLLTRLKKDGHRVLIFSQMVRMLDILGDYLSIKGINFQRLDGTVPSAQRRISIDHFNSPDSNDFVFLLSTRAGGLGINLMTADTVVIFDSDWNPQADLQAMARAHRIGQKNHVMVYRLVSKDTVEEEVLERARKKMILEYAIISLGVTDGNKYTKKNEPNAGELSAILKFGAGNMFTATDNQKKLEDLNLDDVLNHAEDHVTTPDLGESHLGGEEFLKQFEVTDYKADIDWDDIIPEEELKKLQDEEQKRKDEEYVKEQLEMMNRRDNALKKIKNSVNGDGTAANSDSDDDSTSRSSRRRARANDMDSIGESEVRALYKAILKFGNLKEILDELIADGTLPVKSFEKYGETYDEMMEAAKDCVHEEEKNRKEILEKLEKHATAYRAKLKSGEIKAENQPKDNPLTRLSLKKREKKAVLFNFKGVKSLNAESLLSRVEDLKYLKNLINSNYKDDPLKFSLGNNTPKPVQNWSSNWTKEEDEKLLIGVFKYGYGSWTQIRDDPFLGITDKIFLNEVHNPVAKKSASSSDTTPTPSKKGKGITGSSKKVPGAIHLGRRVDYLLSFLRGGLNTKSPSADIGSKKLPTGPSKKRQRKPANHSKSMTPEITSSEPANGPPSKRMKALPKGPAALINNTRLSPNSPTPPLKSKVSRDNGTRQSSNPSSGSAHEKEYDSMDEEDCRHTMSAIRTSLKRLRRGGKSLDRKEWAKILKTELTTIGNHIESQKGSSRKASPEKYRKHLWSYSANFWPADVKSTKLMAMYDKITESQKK

Row | SMILES | Percent Effect [1] [%] | Percent Effect [2] [%] | Percent Effect [3] [%] | Percent Effect (Trypanosoma cruzi) [%] | Percent Effect [4] [%] | Percent Effect [5] [%] | Percent Effect (Homo sapiens) [%] | Percent Effect [6] [%] | Percent Effect [7] [%] | Percent Effect [8] [%] | Percent Effect [9] [%]
1 | Cn1cc(CN2CCCC3(CCCN3S(C)(=O)=O)C2)cn1 (stereo unspecified) | -3.74 | 9.09 | -4.49 | -4.77 | 2.02 | 12.3 | -3.8 | 5.79 | 10.3 | 1.97 | 
2 | COc1ccc(OCCN(C)C(=O)NC(C)c2nncn2C)cc1 (stereo unspecified) | -4.39 | 10.7 | -0.704 | -5.02 | 5.76 | 15.3 | 17.3 | 3.68 | 12.8 | -6.11 | 
3 | Cc1cc(C(=O)NCC(C)N2CCc3ccccc32)no1 (stereo unspecified) | 0.558 | 2.6 | 10.1 | 2.8 | -4.3 | 0.175 | 23.3 | 7.84 | 11.8 | -1.74 | 
4 | O=C1CCC2(CCN(Cc3ccc(F)cc3)CC2)N1Cc1ccccc1 | -4.42 | 3.9 | -4.8 | -2.63 | -0.913 | 9.7 | 1.33 | 5.8 | 7.5 | -4.62 | 
5 | CCCn1[nH]cc/c1=N\C(=O)CN1CCc2cnc(CC)nc2C1 | 0.849 | 0 | 1.8 | -2.61 | 9.76 | 2.29 | 3.62 | 11.1 | 7.69 | 5.4 | 
6 | O=C1CO[C@@H]2CN(Cc3cccs3)C[C@H]2N1CC1CC1 | -6.35 | 19.5 | -2.08 | 2.04 | 1.62 | 13.9 | -6.77 | 13.2 | 17.9 | -0.629 | 
7 | Cc1nccc(CN2CC[C@H](Oc3cccc(F)c3)[C@@](C)(O)C2)n1 | -2.64 | 14.7 | 6.31 | -0.197 | 3.1 | 0.657 | 2.7 | 7.41 | 15 | -17.3 | 
8 | CC(=O)N[C@@H]1CN(C(=O)c2cccc(C(F)(F)F)c2)C[C@H]1O |  |  |  |  |  |  |  |  |  |  | 5.07
9 | CNc1snc(C)c1C(=O)N1CCCC(n2ccnc2C(C)C)C1 (stereo unspecified) | -0.908 | 0 | 1.03 | 2.21 | 0.444 | 5 | 14.7 | 1.58 | 0 | -1.07 | 
